Only some compounds are listed: those with a hit (about 2.4% of all), similar ones and a draw of the others.
A549 viability: Nrf2 qHTS screen for inhibitors: counterscreen for cytotoxicity. A549 ARE-Fluc cells, CellTiter-Fluor viability, 18-24 h. 390,000 tested, 0.16% active. Potency, µM (series often up to 46 µM), for inactives: at the highest dose activity change, negative = cytotoxicity, actives largely listed as inhibitors; note: % is set by controls: 0 for no effect and ±100 for the full control effect
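Cytotoxicity counterscreen: CellTiter-Fluor fluorescence was measured in A549 ARE_Fluc cells after 18-24 h of compound exposure in a concentration series. The subsequent BugLite luminescent read reports ARE-luciferase activity.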
Nrf2 inh: Nrf2 qHTS screen for inhibitors; A549 ARE-Fluc reporter, luciferase luminescence, 18-24 h; Potency, µM (top dose mostly 46 µM), for the others: top-dose activity change, negative = inhibition, most hits filed as inhibitors; 360,000 tested, 2.1% active; AID 504444, 2011; note: % is set by controls: 0 for no effect and ±100 for the full control effect; nearly all actives have a fitted effect of over 60% in size
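A549 ARE_Fluc cells (5000/well, 5% FBS OPTI-MEM) pre-incubated 2 h, then treated with compounds 18-24 h at 37C/5% CO2 in concentration-response. CellTiter-Fluor viability read first; BugLite luciferase luminescence after 15 min at room temperature gives Nrf2 activity.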
Nrf2 ARE act: qHTS of Nrf2 Activators | Potency, µM (series often up to 46.1 µM), for inactives: top-dose activation, hits mostly activators | 410,000 tested, 0.31% active | AREc32 ARE-luciferase reporter (MCF7-derived line), luminescence, 24 h; note: % of control where 0% means no effect; nearly all actives have a fitted effect of over 65% in size
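Luminescent ARE reporter assay in AREc32_Fluc cells: overnight plating at 37 deg C, 24 hr compound incubation, Steady-Glo added, 30 min RT before reading.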
Epigenetic derep: Quantitative High-Throughput Screen for Regulators of Epigenetic Control | AID 1865, 2009 | murine LDR cells, GFP reporter derepression, 30 h | 280,000 tested, 0.2% active | Potency, µM (top dose mostly 53.9 µM), for inactives: top-dose GFP activation, most hits filed as activators; note: % of control where 0% means no effect; nearly all actives have a fitted effect of over 60% in size
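Murine LDR cells carrying a silenced, genomically integrated CMV-driven GFP reporter were exposed to compound for 30 hours at 37 C. After PBS washes, GFP-positive cells (20–120 um objects) were counted by laser-scanning microplate cytometry.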
PINK1 expr mod: A Quantitative High throughput Screen to Identify Chemical Modulators of PINK1 Expression | PINK1 immunofluorescence, high-content cytometry, 24 h | Potency, µM (top dose mostly 76.6 µM), for inactives: at the highest dose activation (PINK1 increase), usual class: activators | 410,000 tested, 0.2% active | AID 624263, 2012; active = well fitted activation curve with a large enough effect; inconclusive = small, poorly fitted or top-dose-only effect; cell line not stated here; note: % of control where 0% means no effect; nearly all actives have a fitted effect of over 65% in size
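Cells are seeded, rested 12 hours, then given compound at five concentrations or DMSO for 24 hours. After fixation, blocking and antibody staining, PINK1 amount and mitochondrial localization are scored; CCCP serves as control.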
* marks the source's active call; other numbers are inactive results; ? = inconclusive; . = no result given; [ ] = dose if it differs, or a comment. Unless noted, calls come from the whole dose curve; as a rule, active = well fitted curve in the direction sought with a large enough effect; inconclusive = small, poorly fitted or top-dose-only effect, or another doubt; inactive = no such curve, though single readings can be large; an effect the other way counts as inactive or inconclusive. Potency is the fitted concentration of half-maximal effect.

SMILES	A549 viability	Nrf2 inh	Nrf2 ARE act	Epigenetic derep	PINK1 expr mod
Cc1ccc(C(=O)Nc2cccc(S(=O)(=O)N3CCCCC3)c2)cc1S(=O)(=O)N1CCOCC1	-6.5%	7.31µM*	-0.2%	.	0.8%
Oc1ccccc1C1C=C(c2ccc3c(c2)OCO3)NC(c2cccc(F)c2)N1 (configuration not stated)	1.8%	6.0%	.	.	-0.8%
C(=NN1CCCCCC1)c1ccc2ccccc2n1	-9.7%	18.4µM*	-1.9%	.	-2.4%
O=C(NCCN1CCOCC1)c1ccc(S(=O)(=O)Nc2ccccc2)cc1	0.8%	-11.0%	-2.5%	.	-0.7%
S=C(NCC1CCCO1)N1CCN(c2cccc(Cl)c2)CC1 (configuration not stated)	-1.4%	20.6µM*	0.0%	-0.1%	-1.2%
O=C(Nc1cccc(S(=O)(=O)N2CCCCCC2)c1)c1ccc(Cl)nc1	?	20.6µM*	3.0%	.	7.4%
CCN(CC)c1nc(C#N)nc(N2CCOCC2)n1	-3.5%	23.1µM*	.	.	1.0%
O=C(O)c1ccccc1C(=O)c1ccc(N2CCCC2)c([N+](=O)[O-])c1	-15.6%	-1.1%	0.2%	-4.5%	0.0%
O=C(CCN1CCc2ccccc2CC1)c1ccc2c(c1)OCCO2	.	18.4µM*	?	-1.0%	-1.4%
Oc1ccccc1N=Cc1sc2ccccc2c1Cl	0.2%	8.9%	11.2µM*	?	2.6%
COc1ccc(CN2CCOc3c(O)cc(-c4cc(C)c5ccc(F)cc5n4)cc3C2)c(O)c1	.	.	.	.	-0.4%
Cc1ccc(S(=O)(=O)/C(C#N)=C/c2c[nH]c3ccccc23)cc1	-22.7%	16.4µM*	2.8%	0.0%	1.2%[38.3 µM]
O=C(Nc1ccccc1)Nc1nc(-c2ccc(F)c(F)c2)cs1	-11.0%	-3.5%	8.8%	.	11.5%
O=C1c2ccc(Br)cc2C(=O)N1c1ccc(Cc2ccncc2)cc1	-13.9%	20.6µM*	1.7%	1.7%	0.4%
COCCOC(=O)c1[nH]c2c(c1C)C(=O)CC(c1cc(OC)c(OC)c(OC)c1)C2 (configuration not stated)	-3.2%	?	2.8%	.	1.8%
CCOC(=O)NC(=O)COC(=O)CCCSc1nc2ccccc2s1	-10.0%	18.4µM*	-2.0%	-1.4%	1.2%
N#Cc1ccc(-c2csc(NNC(=O)c3ccccc3)n2)cc1	-13.8%	23.1µM*	-1.1%	0.0%	0.8%
O=C(Nc1ccc(F)cc1F)N1CCCN(c2ccc([N+](=O)[O-])cn2)CC1	-18.0%	?	-0.6%	1.1%	0.0%
COC(=O)c1cc(CNC(=O)c2ccc(N(C)C)cc2)cc(NC(=O)c2ccccc2Cl)c1	.	.	.	.	0.2%
N#CC(Sc1ccccn1)c1ccc(Cl)cc1 (configuration not stated)	-0.4%	13µM*	18.9%	-7.0%	1.5%
O=C(Nc1ccc(F)cc1)c1cccnc1NCCc1ccccc1	-4.4%	?	0.1%	0.0%	12.0%
CC(C)Nc1ncnc2ccc(Br)cc12	-8.1%	10.3µM*	-1.7%	-6.1%	-1.5%
CC(C)(C)C1C=C(Sc2ccccc2)C(=O)O1 (configuration not stated)	-9.5%	?	22.8%	1.9%	15.8µM*
CCOC(=O)N1CCN(C(=O)c2ccc(NS(=O)(=O)c3ccc(F)cc3)cc2)CC1	-2.2%	16.4µM*	-1.0%	-7.7%	1.0%
COc1ccc(NC(=O)c2cc(C(C)C)on2)cc1OC	-13.9%	-0.1%	1.8%	-1.1%	5.0%[38.3 µM]
SMILES	A549 viability	Nrf2 inh	Nrf2 ARE act	Epigenetic derep	PINK1 expr mod
COC(=O)C(Cc1ccccc1)NS(=O)(=O)c1cc(Br)ccc1Br (configuration not stated)	-1.1%	19.5%	.	.	.
Cc1sc(NC(=O)Cc2ccc3c(c2)OCO3)nc1-c1ccc2c(c1)CCN2C(=O)c1cccc(F)c1	11.0%	7.31µM*	0.5%	0.0%	0.9%
CC(C)OC(=O)c1cn(-c2ccccc2)nc1-c1ccco1	0.7%	-9.7%	3.16µM*	0.0%	3.0%
CSc1cccc(NC(=O)C2CCCN(c3ncnc4c3nc3n4CCCCC3)C2)c1 (configuration not stated)	-20.5%	18.4µM*	-0.2%	.	2.0%
O=C(COc1ccc(-c2ccccc2)cc1)Nc1cccnc1	-15.7%	16.4µM*	-0.7%	.	0.9%
COc1ccc(S(=O)(=O)N(C)c2ccc(C(=O)N3CCN(C)CC3)cc2)cc1	0.8%	-10.2%	0.3%	.	-0.3%
CCOC(=O)c1c(-c2ccc(C)cc2)csc1NC(=O)/C(C#N)=C/c1ccc(O)c(OC)c1	-19.2%	?	-0.1%	11.2µM*	0.3%
Cc1cccc(C(=O)NCc2cn3cccc(C)c3n2)c1	8.5%	3.7%	-0.3%	-3.8%	0.1%
Cc1ccc(-n2ncc3c(NCCCN4CCOCC4)ncnc32)cc1C	13.7%	.	11.2%	1.8%	-0.1%
CC(C)(C)OC(=O)Cc1nnc(-c2cc3ccccc3[nH]2)s1	-1.2%	?	.	.	.
CC(=O)Nc1ccc(/C=C/c2sc3ccccc3[n+]2CCCCI)cc1	.	.	.	.	0.0%
CCN=c1scc(C)n1/N=C/c1ccsc1	-1.7%	?	7.08µM*	-1.2%	0.2%
O=C(/C=C/c1ccc(Br)cc1)c1ccco1	-4.9%	-7.2%	3.8%	11.3%	-2.5%
COc1cccc(N2CCN(C(=O)C3CCN(S(=O)(=O)c4cn(C)cn4)CC3)CC2)c1	0.6%	.	0.3%	-2.5%	-0.6%
CCSC1=N/C(=C\c2ccc3c(c2)OCO3)C(=O)S1	-10.0%	1.2%	0.0%	1.2%	-2.4%
Cc1cccc(N2CCN(S(=O)(=O)c3ccc4c(c3)NC(=O)CO4)CC2)c1C	-0.2%	-8.1%	0.0%	.	0.8%
CC(/C=C/C(=O)c1ccc(C)cc1)=C\c1ccccc1	-6.7%	17.0%	11.2µM*	-1.8%	9.1%
COC(=O)/C(=C/c1cccnc1)NC(=O)c1ccccc1	-1.6%	-15.1%	4.6%	-1.0%	-0.2%
Cc1cnc(SCc2ccccn2)nc1C1CCCN(C(=O)c2noc3c2CCCC3)C1 (configuration not stated)	.	.	.	.	-0.2%
CC(=O)N1CCSc2ccc(S(=O)(=O)Nc3cccc(C)c3)cc21	-2.5%	?	-0.3%	.	1.4%
COC(=O)c1ccc2c(c1)N(Cc1cc(C)ccc1C)C(=O)c1ccccc1S2=O (configuration not stated)	.	.	.	0.4%	.
COc1ccc(C2Cc3ccccc3C(=O)N2Cc2ccccc2)cc1COc1ccc(NC(C)=O)cc1 (configuration not stated)	-1.1%	-26.2%	.	.	.
